# Data published in PubChem BioAssay AID720518 (National Center for Advancing Translational Sciences (NCATS), 2013).
# Results filed as inconclusive are left out. Calls of active or inactive are those of the source. Calls come from the whole dose curve.
# Assay: qHTS for Inhibitors of Cell Surface uPA Generation: Wild-type Protective Antigen (WT-PrAg) Counterscreen for Cherry-picked Compounds; for activity (protection): 0% is about no effect
# Conditions: cells, WT protective antigen toxicity counterscreen; series mostly up to 115 µM; activity (protection): at the top concentration
# Potency is the fitted concentration of half-maximal effect.
SMILES,activity (protection),Potency
COc1ccc(-c2nn(CCC#N)cc2C(=O)Nc2ccccc2)cc1OC,-0.28% (inactive),–
Cc1cc(COc2ccccc2)oc1C(=O)O,-0.762% (inactive),–
Cc1ccc(S(=O)(=O)NCC(=O)N/N=C/c2ccc(Cl)cc2)cc1,-1.05% (inactive),–
Cc1cc(C)nc(N2N=C(C(F)(F)F)CC2=O)n1,-1.02% (inactive),–
Cc1ccc(S(=O)(=O)NCC(=O)OC(C)C(=O)NCc2ccc3c(c2)OCO3)cc1 (stereo not given),-0.702% (inactive),–
O=C1NCCN1C(=O)N(c1ccccc1)c1ccccc1,-0.281% (inactive),–
O=C(OCC(=O)N1CCOCC1)c1c(Cl)ccc(Cl)c1Cl,-0.419% (inactive),–
Cc1cc(N)n(Cc2ccc(Cl)cc2)n1,-0.742% (inactive),–
CSc1nc(N)nc2c1ncn2CC(=O)NCC1CCCO1 (stereo not given),0.724% (inactive),–
CCOc1ccc(Cl)cc1/C=N/NC(=O)c1ccccc1,-0.125% (inactive),–
Cc1ccc(S(=O)(=O)N(C)c2ccc(OC(=O)c3ccc(=O)[nH]c3)cc2)cc1,-0.512% (inactive),–
CC(=O)Nc1sc(C)c(C)c1C(=O)OCC(=O)NC(C)c1ccccc1 (stereo not given),0.373% (inactive),–
COC(=O)c1cc(CNC(=O)c2ccc(N3CCCC3)c([N+](=O)[O-])c2)ccc1OC,-1.8% (inactive),–
CCS(=O)(=O)N1CCC(C(=O)NCc2ccc(OC)cc2OC)CC1,0.322% (inactive),–
CN(C)c1cccc(C(=O)N(C)C2CCCN(Cc3ccccc3F)C2)c1 (stereo not given),–,23.3 µM (active)
Cc1ccc(-n2c(O)c(C=NCCN3CCNCC3)c(=O)[nH]c2=S)cc1,6.27% (inactive),–
Fc1ccc(CNc2ccccn2)cc1,-1.09% (inactive),–
CCCC1=NN(C(=O)Cc2ccc(OC)cc2)C(O)(C(F)(F)F)C1 (stereo not given),-0.864% (inactive),–
CCCCn1c(C2CCCCC2)nc2cc3[nH]c(=O)c(C(C)C)nc3cc21,-2.19% (inactive),–
O=S(=O)(/N=C(/c1ccccc1)N1CCOCC1)c1ccc(F)cc1F,0.385% (inactive),–

SMILES,activity (protection),Potency
O=C(COc1cccc2ccccc12)NNC(=O)c1cnccn1,-1.17% (inactive),–
CCc1ccc(OCC(=O)N(Cc2cccs2)C2CCS(=O)(=O)C2)cc1 (stereo not given),1.58% (inactive),–
O=C(c1ccco1)N1CCN(c2ncccn2)CC1,-0.994% (inactive),–
CCCCn1c(SCC(=O)Nc2cc(C(F)(F)F)ccc2Cl)nnc1C(CC)N(C)C (stereo not given),–,58.5 µM (active)
CCCNC(=O)C1CCC(CNS(=O)(=O)c2ccc3c(c2)CC(C)N3C(C)=O)CC1 (stereo not given),-0.174% (inactive),–
COc1ccc2nc3c(cc2c1)c(NC(=O)C1CCCO1)nn3CC(C)C (stereo not given),1.84% (inactive),–
C[C@@H](NC(=O)c1nc[nH]c1C(=O)NCc1ccc(CNC(=O)OC(C)(C)C)cc1)c1ccccc1,-1.9% (inactive),–
NC(=O)C1CCN(C(=O)c2cccc3ccccc23)CC1,0.996% (inactive),–
COCCN(C(=O)c1ccc(OC2CCN(S(=O)(=O)N(C)C)CC2)cc1)C(C)C,0.247% (inactive),–
COC(=O)COc1cc2ccccc2cc1C(=O)Nc1ccccc1,-0.212% (inactive),–
CCC(=O)N1CCC(NC(=O)Nc2ccc(OC(F)(F)F)cc2)CC1,-0.144% (inactive),–
C[C@]12CCC(O)CC1CCC1C2CC[C@]2(C)C(c3cc(C(F)(F)F)n[nH]3)CCC12 (stereo not given in full),-2.57% (inactive),–
CC1(NC(=O)CSc2nnc(-c3c[nH]c4ccccc34)n2C2CC2)CCS(=O)(=O)C1 (stereo not given),1.32% (inactive),–
Cc1ccccc1NC1c2ccccc2C(=O)N1Cc1ccco1 (stereo not given),-0.797% (inactive),–
O=C(CSc1nnnn1-c1cccc(F)c1)Nc1nc2ccccc2s1,0.476% (inactive),–
CC(C)(C)n1ncc2c(=O)n(Cc3ccc(Cl)cc3)cnc21,-2.17% (inactive),–
COc1ccc(C(=O)CC(=O)C(=O)Nc2ccccc2)cc1,-2.05% (inactive),–
Clc1ccccc1N1CCN(c2ncnc3nc[nH]c23)CC1,-0.131% (inactive),–
Cc1cc(C)nc(NC(=O)CSc2nccc(C)n2)n1,-1.49% (inactive),–
O=C(c1cccc(F)c1)N1CCN(Cc2cccc(Br)c2)CC1,-1.52% (inactive),–
